# LMNA splice mod – modulators of lamin A splicing; HeLa LMNA splicing GFP/RFP minigene ratio, 48 h; AID 1487; hit rate 0.01% among 200,000; Potency, µM (titrated, usually from 46.1 µM), for inactives: at the highest dose ratio change, negative = inhibition, usual class: inhibitors; active = well fitted inhibition curve with a large enough effect in the signal ratio, with a control signal flat, not every such curve was filed as active; inconclusive = small, poorly fitted or top-dose-only effect, or effect the other way, or a change in a side signal; the % refers to the signal ratio
#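 S3 HeLa cells stably expressing lamin A-EGFP splicing minigene plus DsRed2, 600 cells/well, 48 h compound exposure at 37C. Laser-scanning cytometry; analysed as GFP (500-530 nm)/RFP (575-640 nm) total intensity ratio; 0.5% DMSO vehicle.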
# IMPase Li inh – cell-permeable IMPase inhibitors with lithium potentiation | CHO-M1 cells, IP1 TR-FRET (IP-One), carbachol + lithium | Potency, µM (series often up to 59.4 µM), without a hit: top-dose activity, negative = IMPase inhibition, hits mostly inhibitors | hit rate 0.35% among 210,000; active = well fitted curve in the direction sought with a large enough effect; inconclusive = small, poorly fitted or top-dose-only effect, or another doubt; inactive = no such curve, though single readings can be large; an effect the other way counts as inactive or inconclusive;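 also: IP1 builds up when IMPase is blocked and the TR-FRET signal falls; plate controls were basal vehicle for no effect and high inhibitor control for full effect; nearly all actives have a fitted effect of over 50% in size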
#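 Test compounds were applied to CHO-M1 cells previously cultured for 16–30 h at 2000 per well. A small lithium amount accompanied them; after 30 min at 37C, IP1 was quantified by TR-FRET.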
# Luc counter – counter-screen: inhibitors of Kinase-Glo firefly luciferase; Q27757; Kinase-Glo luciferase, ATP luminescence, 8 min; Potency, µM (highest dose often 38.3 µM), for inactives: at the top dose activity change, negative = inhibition, hits mostly inhibitors; hit rate 0.28% among 200,000; active = well fitted curve in the direction sought with a large enough effect; inconclusive = small, poorly fitted or top-dose-only effect, or another doubt; inactive = no such curve, though single readings can be large; an effect the other way counts as inactive or inconclusive; also: nearly all actives have a fitted effect of over 60% in size
#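 Luminescence was the read-out, taken after 8-minute incubation at ambient temperature. Luciferase turned over luciferin with 10 uM ATP in imidazole pH 7.2 buffer containing KCl, MgCl2, Tween 20 and BSA.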
# HPGD block – HPGD (human) dehydrogenase inhibition; AID 894; Potency, µM, for the others: at the highest dose activity change, negative = inhibition, usual class: inhibitors; purified HPGD, NADH fluorescence kinetic, PGE2 substrate; hit rate 4.3% among 150,000; P15428
# Target sequence (P15428 whole entry, looked up): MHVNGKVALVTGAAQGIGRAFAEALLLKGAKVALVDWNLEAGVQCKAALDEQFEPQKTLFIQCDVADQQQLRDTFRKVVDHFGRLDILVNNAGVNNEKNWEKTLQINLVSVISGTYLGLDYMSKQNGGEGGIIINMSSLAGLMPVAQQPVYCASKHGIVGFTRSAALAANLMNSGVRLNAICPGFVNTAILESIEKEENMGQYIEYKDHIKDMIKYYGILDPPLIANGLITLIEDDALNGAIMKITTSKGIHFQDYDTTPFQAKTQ
#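 NADH formation kinetics: reaction with 30 uM PGE2 and 1 mM NAD+ (final), 20 nM enzyme, Tris-HCl pH 8 with Tween 20, after 15 min compound preincubation at room temperature. Fluorescence change, last versus first of five reads.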
# ALDH1A1 block – ALDH1A1 (human) enzyme inhibition | P00352 | Purified ALDH1A1, NADH fluorescence, propionaldehyde substrate | hit rate 7.3% among 220,000 | Potency, µM (series often up to 75.3 µM), for the others: top-dose activity, negative = inhibition, actives largely listed as inhibitors;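 also: plate controls were no enzyme wells and a reference inhibitor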
# An asterisk follows results filed as active; ? = inconclusive; . = no result given; ! = not active in a repeat; [ ] = dose if it differs, or a comment. Compounds with a hit are over-represented: about 9% of the library has one in this group of screens. Unless noted, calls follow the shape of the dose curve; as a rule, active = well fitted inhibition curve with a large enough effect (not every such curve was filed as active); inconclusive = small, poorly fitted or top-dose-only effect, or another doubt; inactive = no such curve, though single readings can be large or run the other way. Unless noted, % is scaled to controls: 0 for no effect and ±100 for the full control effect; potency is read from the fitted curve at half-maximal effect.
SMILES,LMNA splice mod,IMPase Li inh,Luc counter,HPGD block,ALDH1A1 block
CN(CCCNC(=O)C1CCCN(S(=O)(=O)c2cnc[nH]2)C1)c1ccccc1 (stereo not drawn),3.0%,21.1%[38.3 µM],5.9%,-9.6%,?
Nc1ccc(-c2nc3ccc(-c4nc5ccc(N)cc5[nH]4)cc3[nH]2)cc1,?,10µM*!,2.3%[39.9 µM],?,?
CN1CC(=O)N(CC(=O)N2CCC(Cc3ccccc3)CC2)C1=O,17.6%[46 µM],7.0%,0.9%,.,?
COc1cccc(Cn2c(=O)c(CCc3ccccc3)nc3cncnc32)c1,?,-4.1%,.,.,-9.0%
CCOC(=O)c1cn(CC)c2ccc(S(=O)(=O)N3CC(C)CC(C)C3)cc2c1=O (stereo not drawn),19.2%,-3.9%[38.3 µM],-2.3%,-17.5%,14.1%
COc1ccccc1Nc1nc(-c2sc(NC(=O)c3ccc([N+](=O)[O-])cc3)nc2C)cs1,6.3%,11.7%[38.3 µM],-3.9%,-17.3%,15.8µM*
Cc1cc[n+](-c2[nH]c(=O)sc2/C=N/N=C(\[O-])c2ccccc2)cc1,.,.,.,.,12.6µM*
COc1ccc(NC(=S)Nc2ccc(C)c(S(=O)(=O)N3CCCCC3)c2)cc1,?,3.0%,-3.6%,-9.9%,?
COc1ccc(CNC(=O)COc2ccc([N+](=O)[O-])cc2)cc1,9.0%[0.0737 µM],-3.0%[38.3 µM],-0.8%,-0.8%,-2.0%
CN(C)c1ncc2ncc(=O)n(CCc3ccccc3)c2n1,?,9.2%,.,.,?
CCN(CC)c1ccc(/C=N/NC(=O)c2cccc(S(=O)(=O)Nc3ccccc3OC)c2)cc1,-3.3%[46 µM],0.0%,-2.3%,.,10µM*
CN(C)S(=O)(=O)c1ccc2c(c1)c(=O)c(C(=O)NCCCN1CCCCCC1)cn2C,-15.5%,15.2%,3.2%,-16.4%,15µM*
CCC(Sc1nc2cc(OC)c(OC)cc2c(=O)n1CCc1ccc(S(N)(=O)=O)cc1)C(=O)NCCOC (stereo not drawn),.,-4.9%,3.2%,.,3.9%
CCOC(=O)c1c(NC(C)=O)sc2c1CCC(C=O)=C2Sc1ccccc1,-15.0%,49.8%[38.3 µM],-1.9%,35.5µM*,5.01µM*
CCCOc1ccc2oc(=O)c3c(c2c1)CCCN3C(=O)CN1CCN(c2ncccn2)CC1,-0.9%,.,.,.,2.82µM*
O=C(NCc1cccnc1)C(=O)NCC(c1ccco1)N1CCN(c2ccccc2F)CC1 (stereo not drawn),?,-3.4%,1.2%,-11.1%,11.2µM*
COC(=O)[C@H]1Cc2c([nH]c3ccccc23)CN1C(=O)COc1ccc2c(C)cc(=O)oc2c1,.,4.7%,1.6%,-19.3%,?
Nc1ncnc2c1ncn2C1OC(CO)C(O)C1O (stereo not drawn),?,-8.3%,-4.5%,-9.8%,-5.6%
COc1ccc(C(=O)NCCSCc2ccc(C)cc2)cc1,-0.3%[0.0737 µM],-11.0%[38.3 µM],-1.4%,0.3%,2.24µM*
CC12CCC(C(=O)Nc3nc4ccccc4s3)(OC1=O)C2(C)C (stereo not drawn),?,-6.4%,-1.4%,.,1.2%
Cc1ccc(-c2nn(-c3ccccc3)cc2C(=O)N2CCOCC2)cc1C,-18.0%[46 µM],1.3%,4.7%,.,10µM*
O=C(COC(=O)COc1ccccc1[N+](=O)[O-])Nc1ccc(S(=O)(=O)N2CCCCC2)cc1,3.5%,-14.0%[38.3 µM],2.0%,-22.3%,14.1µM*
CC(C)C(c1nnnn1CCc1ccccc1)N1CCSCC1 (stereo not drawn),.,18.6%,0.9%,.,?
Cc1ccc(S(=O)(=O)CCN2CCN(c3ccccn3)CC2)cc1,.,.,.,.,12.6µM*
CC(C)(C)c1cc(C(=O)NNc2cc(C(F)(F)F)ccc2Cl)n(Cc2ccccc2)n1,.,.,.,.,-14.2%
N#CCCS(=O)(=O)c1nnnn1-c1ccccc1,?,3.8%[38.3 µM],-4.0%,?,0.447µM*
COc1ccc(-c2c(C(C)=O)c(C)nc3sc4c(=O)[nH]nnc4c23)cc1,16.2%,-4.1%,0.5%,17.8µM*,?
Cc1nn(CCC#N)c(N)c1C1(O)C(=O)Nc2c(Cl)cc(Cl)cc21 (stereo not drawn),.,.,.,.,3.98µM*
O=C(NNc1c(Cl)cncc1Cl)c1sccc1Cl,.,.,.,.,5.8%
